Assay [1] in a line: NCI Yeast Anticancer Drug Screen. Data for the rad50 strain (AID 155).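 Also: 0% = growth of vehicle-only cultures of the same strain.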 The conditions noted are these: S. cerevisiae rad50 strain growth inhibition; at 50.0 µM; active compounds read high. Put shortly:
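Inhibition values express reduced yeast growth in compound-treated cultures relative to vehicle-treated controls.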

Assay [2] can be described thus: NCI Yeast Anticancer Drug Screen. Data for the mec2-1 strain (AID 157). Particulars: S. cerevisiae mec2-1 strain, at 50.0 µM, active compounds read high. In a few lines: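 Growth inhibition is read against vehicle-treated controls after compound exposure of the mec2-1 yeast strain, which is defective in DNA damage repair or cell cycle control.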
The nature of assay [3]: NCI Yeast Anticancer Drug Screen. Data for the sgs1 mgt1 strain (AID 161).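 Also: 0% = growth of cultures given vehicle only.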 The conditions noted are these: S. cerevisiae sgs1 mgt1 strain, at 50.0 µM, active compounds read high. In a few lines:
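Growth of a repair-deficient yeast mutant was monitored after compound treatment and expressed as inhibition relative to vehicle-treated cultures.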

Assay [4] is described as follows: NCI Yeast Anticancer Drug Screen. Data for the cln2 rad14 strain (AID 165).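 Also: 0% = growth equal to vehicle treated cultures.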 The conditions noted are these: S. cerevisiae cln2 rad14 strain, at 50.0 µM, active compounds read high. In a few lines: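 Growth inhibition, relative to vehicle-treated controls, is the read-out. The test organism is a yeast strain with defined genetic alterations, cln2 rad14.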
Assay [5] in a line: NCI Yeast Anticancer Drug Screen. Data for the bub3 strain (AID 167). Particulars: S. cerevisiae bub3 mutant strain, at 50.0 µM, active compounds read high. In a few lines: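 Steps: expose the mutant yeast strain to compound; grow alongside vehicle-treated cultures; measure growth; express inhibition against the vehicle cultures.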
A short description of assay [6]: NCI Yeast Anticancer Drug Screen. Data for the mlh1 rad18 strain (AID 175). The conditions noted are these: S. cerevisiae mlh1 rad18 strain growth inhibition; at 50.0 µM; active compounds read high. In a few lines:
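Cells of a genetically altered yeast strain, deficient in DNA damage repair, were treated with compound. Their growth was then compared with that of vehicle-treated cultures to give inhibition.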

About 79,000 compounds went through this panel and 15% of them were active in at least one assay; those are over-represented in the sample as a whole. Unmarked numbers belong to inactive results. The source made the active and inactive calls. Rule as the data show it: active = growth inhibition above about 70%; inactive = the rest.

Take `CC1=NCC(C)S1` (configuration not stated): the growth inhibition in assay [1] was -3.3%; in assay [2], -9.95%; in assay [3] it was 7%; in assay [4], -6.05%; in assay [5], -9.3%; in assay [6], -5.75%.

In the case of `COc1ccc2c(c1)CCC1C(=O)NN=C21` (configuration not stated), the growth inhibition in assay [1] is 12.8%; in assay [2] it was -4.1%; in assay [3], -5.6%; in assay [4], -43.4%; in assay [5] it was -23.1%; in assay [6], -8%.

For `c1cc2[nH]snc2c2cncc12`, the growth inhibition is 12.5% in assay [1]; 9.2% in assay [2]; 0.25% in assay [3]; -19.1% in assay [4]; -24.1% in assay [5]; 6.6% in assay [6].

For `CCC(=O)NCC(=O)O`, the growth inhibition was -4.15% in assay [1]; -10.6% in assay [2]; -16.1% in assay [3]; 0.3% in assay [4]; 8.15% in assay [5]; -6.15% in assay [6].

Consider `CCOC(=O)c1cc(N)c(C(=O)OCC)cc1N`, for which the growth inhibition is 4.15% in assay [1]; -16.5% in assay [2]; -1.3% in assay [3]; 3.6% in assay [4]; 8.65% in assay [5]; 10.3% in assay [6].

For the molecule `CCc1ccccc1NC(=O)/C=N/O`, the growth inhibition in assay [1] is -27.9%; in assay [2], -24.1%; in assay [3], -17.6%; in assay [4], -7.3%; in assay [5], -22.6%; in assay [6], -11.2%.

Turning to `O=C(O)c1cccnc1-c1ccccc1`, the growth inhibition in assay [1] was -3.95%; in assay [2] it was 23.6%; in assay [3] it was -9.85%; in assay [4], -4.7%; in assay [5], -12.9%; in assay [6], -12.2%.

For `C=COC(=O)C=C`, the growth inhibition in assay [1] is -3.1%; in assay [2], 9.15%; in assay [3], -3.2%; in assay [4], -0.2%; in assay [5], 13.9%; in assay [6], -9.15%.

Take `COc1ccc2c3c(c4ccccc4c2c1)C(=O)OC3=O`: the growth inhibition is 27.8% in assay [1]; 11.2% in assay [2]; 16.7% in assay [3]; 18.6% in assay [4]; 21.8% in assay [5]; 19.2% in assay [6].

As to `COc1ccc(NC(=O)COC(=O)c2cccc3c(=O)c4ccccc4[nH]c23)cc1`, the growth inhibition in assay [1] is 43.4%; in assay [2], 41.2%; in assay [3], 27.4%; in assay [4] it was 23.2%; in assay [5], 21.2%; in assay [6] it was 48.6%.

For the molecule `CCOC(=O)CC(C)C(Br)(C(=O)OCC)C(=O)OCC` (configuration not stated), the growth inhibition is 47.5% in assay [1]; 93.5% (active) in assay [2]; 89.4% (active) in assay [3]; 20.5% in assay [4]; 93.4% (active) in assay [5]; 95.4% (active) in assay [6].

Regarding `CSc1ncnc2nn(C3OC(CO)C(O)C3O)cc12` (configuration not stated), the growth inhibition is 8.1% in assay [1]; 5.85% in assay [2]; 6.25% in assay [3]; 8.4% in assay [4]; -9.6% in assay [5]; -5.4% in assay [6].

Turning to `CN(C)Cc1cccc(C(F)(F)F)c1C(O)c1ccccc1` (configuration not stated), the growth inhibition in assay [1] was 7.75%; in assay [2], -10.2%; in assay [3] it was -5.3%; in assay [4], 3.9%; in assay [5], 7.7%; in assay [6], -14.7%.

Turning to `O=C(CCCCCC(=O)N1CC(CCl)c2ccc([N+](=O)[O-])cc21)N1CC(CCl)c2ccc([N+](=O)[O-])cc21` (configuration not stated), the growth inhibition is -28.8% in assay [1]; -39.8% in assay [2]; -15.6% in assay [3]; -4.5% in assay [4]; -2.9% in assay [5]; -55.4% in assay [6].

As to `O=C(O)/C=C1/CCC(=O)O1`, the growth inhibition was -5.25% in assay [1]; -0.2% in assay [2]; 0.05% in assay [3]; 10.8% in assay [4]; 20.1% in assay [5]; -0.65% in assay [6].

Take `CCn1cc(C(=O)O)c(=O)c2ccc(-c3cn[nH]c3C)nc21`: the growth inhibition in assay [1] is 44.5%; in assay [2], 34.1%; in assay [3] it was 34.6%; in assay [4], 4.45%; in assay [5], 12.2%; in assay [6], 29.9%.

Turning to `NCCS/C=C\C(=O)OCc1ccc(Br)cc1`, the growth inhibition in assay [1] is 31.6%; in assay [2], 4.4%; in assay [3], 9.65%; in assay [4], 6.45%; in assay [5] it was 19.1%; in assay [6] it was 54.1%.

Consider `Cc1ccc(NCCN(C)C)c2c(=O)c3cccc(O)c3sc12`, for which the growth inhibition is 73.5% (active) in assay [1]; 35.1% in assay [2]; 18.2% in assay [3]; 26.8% in assay [4]; 40.4% in assay [5]; 65% in assay [6].

Regarding `CC(CNC(N)=O)NC(N)=O` (configuration not stated), the growth inhibition in assay [1] was -23.8%; in assay [2] it was -15.8%; in assay [3] it was -32.4%; in assay [4], 11.4%; in assay [5], -19.6%; in assay [6], -24.4%.

Consider `CC(C)(CO)N1CCN(C(=S)Nc2ccccc2)CC1`, for which the growth inhibition was 17.9% in assay [1]; -2.6% in assay [2]; -0.3% in assay [3]; -1.9% in assay [4]; -10.8% in assay [5]; 17.8% in assay [6].

As for `O=c1c2ccccc2c(=O)n2n1C1C=CC2C1`, the growth inhibition in assay [1] is -5%; in assay [2], -7.15%; in assay [3] it was 1.55%; in assay [4] it was -6.4%; in assay [5], 4.5%; in assay [6] it was -4.55%.

`COC(=O)CC(CC(=O)OC)N1CC=CC1`: the growth inhibition is -12.9% in assay [1]; 10.5% in assay [2]; -5.95% in assay [3]; -15.1% in assay [4]; 5.35% in assay [5]; 31.6% in assay [6].

The values above are taken from PubChem BioAssay (NCI).
